Screens as filed in PubChem BioAssay.
MsrA act = activators of bovine methionine sulfoxide reductase A. purified bovine MsrA, absorbance read-out. activation, % at 10.6 µM. hit rate 0.3% among 360,000. AID 602163; in the data active = activation above about 7.5%;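 note: 0% = vehicle and 100% = reference activator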
NadD inh = blocks S. aureus nicotinate mononucleotide adenylyltransferase; purified NadD enzyme, colorimetric absorbance read-out; inhibition, % at 20 µM; hit rate 0.78% among 360,000; in the data active = inhibition above about 26%
rCAG RNA binder = binds r(CAG) RNA repeats | r(CAG) RNA repeat, TO-PRO-1 dye displacement fluorescence | inhibition, % at 3 µM | hit rate 1.3% among 370,000 | AID 651821;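 active = inhibition above the plate cutoff, the mean of all test compounds on that plate plus 3 SD, cut at about 35% in these data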;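 note: 0% = DMSO alone and 100% = 100 µM mitoxantrone as full dye displacement; higher means more dye released from RNA so lower well fluorescence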
DAGLB inh = blocks human DAGLB lipase activity | Q8NCG7 | HEK293T DAGLB membrane lysate, EnzChek fluorogenic substrate | inhibition, % at 5.17 µM | hit rate 0.059% among 340,000; in the data active = inhibition above about 34%;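 note: 0% = enzyme with vehicle and 100% = wells lacking enzyme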
Pemphigus Ab inh = blocks pemphigus antibody binding to human desmoglein-3; binding (percent of control), % at 10 µM; hit rate 0.48% among 310,000; DSG3-coupled beads, scFv-anti-DSG3-GFP binding, flow cytometry; stronger effect = lower value;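 active = binding more than 3 SD below its plate's average and above zero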
Target sequence (P32926 whole entry, looked up): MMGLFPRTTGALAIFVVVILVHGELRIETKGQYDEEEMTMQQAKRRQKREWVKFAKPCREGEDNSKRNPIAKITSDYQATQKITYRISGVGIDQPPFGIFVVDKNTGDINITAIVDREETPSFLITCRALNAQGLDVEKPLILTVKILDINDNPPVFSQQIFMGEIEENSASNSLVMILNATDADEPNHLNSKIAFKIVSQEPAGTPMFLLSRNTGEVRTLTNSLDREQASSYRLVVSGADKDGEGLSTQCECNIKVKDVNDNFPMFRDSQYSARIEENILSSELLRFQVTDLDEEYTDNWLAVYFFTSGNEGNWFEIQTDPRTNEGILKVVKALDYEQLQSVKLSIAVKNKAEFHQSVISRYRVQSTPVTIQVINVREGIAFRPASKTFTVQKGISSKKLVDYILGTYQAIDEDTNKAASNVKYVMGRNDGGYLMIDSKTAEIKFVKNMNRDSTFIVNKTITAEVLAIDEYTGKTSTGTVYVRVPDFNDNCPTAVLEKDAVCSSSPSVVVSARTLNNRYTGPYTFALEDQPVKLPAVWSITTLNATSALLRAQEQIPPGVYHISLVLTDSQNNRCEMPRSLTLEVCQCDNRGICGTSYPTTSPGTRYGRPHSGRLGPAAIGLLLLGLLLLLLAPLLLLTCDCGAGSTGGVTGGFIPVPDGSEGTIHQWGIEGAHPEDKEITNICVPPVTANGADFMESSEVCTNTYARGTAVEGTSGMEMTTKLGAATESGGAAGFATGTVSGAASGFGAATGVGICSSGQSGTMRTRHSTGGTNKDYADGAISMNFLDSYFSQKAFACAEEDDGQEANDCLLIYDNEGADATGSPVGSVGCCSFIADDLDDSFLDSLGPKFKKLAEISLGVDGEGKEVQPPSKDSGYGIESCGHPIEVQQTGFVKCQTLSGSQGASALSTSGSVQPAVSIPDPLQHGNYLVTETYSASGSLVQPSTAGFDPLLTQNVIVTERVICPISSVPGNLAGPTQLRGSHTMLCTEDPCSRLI
MsrA inh = inhibits bovine methionine sulfoxide reductase A | purified bovine MsrA, absorbance read-out | inhibition, % at 15.5 µM | hit rate 0.75% among 360,000; in the data active = inhibition above about 4.5%;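 note: 0% = vehicle wells with enzyme and 100% = reference inhibitor wells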
rCAG binder conf = r(CAG) RNA repeat binding, confirmation | TO-PRO-1 dye displacement fluorescence | inhibition, % at 3 µM | shares compounds with rCAG RNA binder | hit rate 70% among 4,300;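 active = inhibition above a per-plate cutoff, the mean inhibition of sample wells plus 3 SD, cut at about 35% in these data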;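 note: loss of TO-PRO-1 fluorescence as compound displaces dye from 1x1 AA loop RNA; 0% = DMSO only wells and 100% = 100 µM mitoxantrone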
dCAG dye counter = DNA CAG dye complex inhibition counter-screen; d(CAG) DNA oligo TO-PRO-1 dye displacement, fluorescence; hit rate 94% among 4,300; shares compounds with rCAG RNA binder; AID 652068; inhibition, % at 3 µM;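 active = inhibition above its plate's cutoff, the mean test-well inhibition plus 3 SD, cut at about 4.8% in these data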;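 note: 0% = DNA dye mix with DMSO and 100% = 100 µM mitoxantrone; hits displace the dye from DNA and so lower well fluorescence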
DNA CAG DR = disrupts DNA CAG TO-PRO-1 complex in dose response | shares compounds with rCAG RNA binder | DNA CAG/GTC duplex TO-PRO-1 dye displacement fluorescence | IC50, µM | hit rate 20% among 250; in the data active = IC50 below about 10 µM
Active calls of the source: *; · = no result given. Compounds with a hit are over-represented: about 3.2% of the library has one in this group of screens.

SMILES	MsrA act	NadD inh	rCAG RNA binder	DAGLB inh	Pemphigus Ab inh	MsrA inh	rCAG binder conf	dCAG dye counter	others
CCc1ccc(C=C2SC(=S)N(CCCC(=O)Nc3ccc(C(=O)O)cc3)C2=O)cc1	0	24	8	·	·	0	·	·
COc1ccc(-c2nn(-c3ccccc3)cc2/C=C/C(=O)O)cc1[N+](=O)[O-]	-5	-5	56*	-2	101	3	48*	12*
Cc1ccc([C@H]2C(C(=O)O)=CC[C@@H](c3cccs3)N2S(=O)(=O)c2ccc(C)cc2)cc1	-7	2	61*	5	111	0	48*	17*
COC(=O)c1cc(-c2ccc(F)cc2OCc2ccccc2)c(=O)n2c1CCC2	·	·	0	·	·	·	·	·
CCn1nc(NS(=O)(=O)c2ccccc2[N+](=O)[O-])c2cc3cccc(C)c3nc21	2	12	74*	13	105	2	54*	21*
O=C(Nc1nc2ncccn2c1-c1ccc(C(F)(F)F)cc1)c1ccccc1	·	·	7	·	·	·	·	·
Cc1cccc2cc3c(N)c(C#N)sc3nc12	1	3	26	1	102	1	·	·
CCCS(=O)(=O)NC(=O)C1(C)CCCN(C(=O)CSc2ccccc2)C1 (stereo unspecified)	-4	-1	3	·	·	-1	·	·
Cc1ccc(C(=O)O)cc1NC(=S)NC(=O)C(c1ccccc1)c1ccccc1	-3	0	58*	8	105	0	38*	10*
O=C(COc1ccccc1F)Nc1cc(S(=O)(=O)Nc2cccc(Cl)c2)ccc1O	-5	13	64*	9	97	0	56*	22*
COc1ccc(C(C)(C)C)cc1NC(=O)OC[C@@H]1CSCCS(=O)(=O)N1	·	·	0	·	·	0	·	·
Nc1[nH]c(C(=O)c2ccccc2)c(-c2cccc3ccccc23)c1C(=O)c1ccc(Br)cc1	·	·	8	·	·	0	·	·
COc1ccc(/C=N/NC(=O)c2cc(-c3ccccc3OC)nc3ccccc23)cc1COC(C)=O	-4	9	11	1	105	4	·	·
Cc1cccc(C)c1NC(=O)C1(C)CN(S(C)(=O)=O)CC(=O)N1CC(F)(F)F (stereo unspecified)	·	·	2	·	·	-1	·	·
COc1cc(/C=N/NS(=O)(=O)c2ccc3ccccc3c2)ccc1OCc1ccc(C(=O)O)cc1	-2	8	48*	4	95	2	40*	11*
O=C1c2ccccc2-c2n[nH]c(=O)c3ccc(N4CCCCC4)c1c23	0	14	37*	20	100	2	13	6.8*
CC1(C(=O)NS(=O)(=O)c2ccccc2)CCN1C(=O)CC(c1ccccc1)c1ccccc1 (stereo unspecified)	-2	-1	31	·	·	2	·	·
COc1ccc(Br)cc1S(=O)(=O)n1ccnc1C	-6	10	1	1	89	0	·	·
COc1ccc(OC)c(/C=N/NC(=O)c2cc(-c3ccc(C)o3)nc3ccccc23)c1	-3	22	45*	-2	123	3	13	13*
O=C(NCc1ccco1)c1ccccc1NS(=O)(=O)c1ccc(Cl)s1	-2	2	20	7	102	1	·	·
COC(=O)[C@]12C[C@H](CC(=O)N3CCOCC3)C(=O)N(Cc3ccco3)C1=C[C@H](COCc1ccccc1)O[C@@H]2C	·	·	3	·	·	·	·	·
CCc1nnc(NS(=O)(=O)c2ccc(NC(=S)NC(=O)c3ccc(F)cc3)cc2)s1	-6	3	64*	8	95	2	52*	19*
O=C(NCCO)OC1CC2CC1[C@H]1CCCCN1C2=O (stereo partly specified)	-3	0	2	·	·	-1	·	·
COc1ccc(C(=O)N/C(=C/c2ccc(Cl)cc2)C(=O)Nc2ccc(C(=O)O)cc2)cc1	-8	0	46*	3	101	2	42*	12*
Cc1ccc(-c2nc(NC(=O)c3ccc(S(=O)(=O)N(CCC#N)CCC#N)cc3)sc2-c2ccccc2)cc1	-3	2	5	0	103	-1	·	·
SMILES	MsrA act	NadD inh	rCAG RNA binder	DAGLB inh	Pemphigus Ab inh	MsrA inh	rCAG binder conf	dCAG dye counter	others
CCOc1ccc(OCC(=O)N(C)c2c(N)n(Cc3ccccc3)c(=O)[nH]c2=O)cc1	-9	-2	-2	-2	97	1	·	·
Cc1ccc(C)c(OCC(=O)Nc2ccc(C(=O)O)cc2NC(=O)COc2cc(C)ccc2C)c1	1	9	74*	7	108	0	75*	40*
COc1cccc(C2C(C(=O)c3cc4ccccc4o3)=C(O)C(=O)N2c2cc(C)on2)c1 (stereo unspecified)	-3	10	48*	7	95	1	52*	18*
O=C(O)c1cc(NN=C2c3ccccc3-c3ccccc32)ccc1Cl	-1	6	93*	13	106	1	81*	50*
Cc1ccc(NC(=O)CSc2sc3c(O)cc(=O)[nH]c3c2C#N)c(F)c1	-6	2	45*	3	100	0	26	11*
Cc1noc(NS(=O)(=O)c2ccc(N/C=C\C(=O)c3ccc(Br)cc3)cc2)c1C	-4	2	75*	10	99	3	74*	39*
CCOc1ccc(/C=C2\SC(=S)N(C)C2=O)cc1OC	-14	-4	4	·	106	0	·	·
COc1cccc(/C=C2/SC(=O)N(C)C2=O)c1OCc1ccc(C(=O)O)cc1	-6	1	12	0	99	3	·	·
CCSCCc1nnc(NC(=O)Nc2cccc(C(F)(F)F)c2)s1	-3	0	38*	-3	106	1	27	19*
S=c1[nH]nc(-c2cc(-c3ccccc3)n[nH]2)n1/N=C/C=C/c1ccco1	-1	16	41*	·	110	-1	51*	24*
N#C/C(=C\c1cccs1)C(=O)NCc1ccccc1	-4	-4	-3	-4	92	4	·	·
CCOc1ccc(-n2c(SCC(=O)Nc3ccc(S(=O)(=O)Nc4cc(C)nc(C)n4)cc3)nnc2-c2ccc(OC)cc2)cc1	·	·	41*	·	·	·	44*	15*
COc1ccc(C2=NN(c3ccccc3)C(=O)/C2=C\c2ccc(O)c(OC)c2)cc1	-3	14	57*	24	112	3	66*	29*
